Compounds without any hit were thinned out: in the full panel of roughly 79,000, 15% have a hit. The source made the active and inactive calls. Cut-off read from the data, not from the text of the source: active = growth inhibition above about 70%; inactive = the rest.
Assays:
[1] = NCI Yeast Anticancer Drug Screen. Data for the rad52 strain (AID 147);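 note: 0% = growth of vehicle-treated control cultures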; conditions: S. cerevisiae rad52 mutant growth inhibition, active compounds read high
In short: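 The repair-mutant yeast strain was incubated with compounds, then growth was read and inhibition derived relative to vehicle.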

[2] = NCI Yeast Anticancer Drug Screen. Data for the wt1 strain (AID 149);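 note: 0% = growth of vehicle-treated wt1 cultures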; conditions: S. cerevisiae wt1 strain (SPY 50644) growth inhibition, active compounds read high
In short: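 Using yeast strain wt1, compound-induced growth inhibition was determined against vehicle-treated cultures.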

[3] = NCI Yeast Anticancer Drug Screen. Data for the rad50 strain (AID 155);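 note: 0% = growth of vehicle-only cultures of the same strain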; conditions: S. cerevisiae rad50 strain growth inhibition, active compounds read high
In short: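 Relative growth inhibition (compound vs vehicle) was measured in yeast with a defined repair-gene alteration.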

[4] = NCI Yeast Anticancer Drug Screen. Data for the mec2-1 strain (AID 157); conditions: S. cerevisiae mec2-1 strain, active compounds read high
In short: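 Mutant yeast (mec2-1) grown with compound; growth inhibition relative to vehicle control reported.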

[5] = NCI Yeast Anticancer Drug Screen. Data for the rad14 strain (AID 159);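 note: 0% = growth of vehicle-treated control cultures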; conditions: S. cerevisiae rad14 strain growth inhibition, active compounds read high
In short: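 Screen for anticancer potential: a yeast strain altered in DNA damage repair is grown with compound, and reduced growth is quantified against vehicle controls.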

[6] = NCI Yeast Anticancer Drug Screen. Data for the CLN2oe strain (AID 163);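 note: 0% = growth of vehicle-only control cultures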; conditions: S. cerevisiae CLN2oe strain, active compounds read high
In short: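 Compounds are applied to yeast harbouring a defined cell-cycle control change; reduced growth compared with vehicle-treated controls gives the value.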

[7] = NCI Yeast Anticancer Drug Screen. Data for the cln2 rad14 strain (AID 165);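 note: 0% = growth equal to vehicle treated cultures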; conditions: S. cerevisiae cln2 rad14 strain, active compounds read high
In short: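 Readout is yeast growth inhibition versus vehicle-treated controls, using a strain with cln2 and rad14 alterations exposed to compound.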

[8] = NCI Yeast Anticancer Drug Screen. Data for the bub3 strain (AID 167); conditions: S. cerevisiae bub3 mutant strain, active compounds read high
In short: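 Screening used yeast with an engineered genetic alteration affecting cell cycle control. Compound-exposed cultures were compared with vehicle cultures, and reduced growth was taken as inhibition.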

[9] = NCI Yeast Anticancer Drug Screen. Data for the wt2 strain (AID 169);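 note: 0% = growth of vehicle-treated yeast cultures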; conditions: S. cerevisiae wt2 strain growth inhibition, active compounds read high
In short: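 Against vehicle-treated controls, the growth of yeast exposed to each compound was compared, and the inhibition was recorded.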

[10] = NCI Yeast Anticancer Drug Screen. Data for the mlh1 strain (AID 171);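 note: 0% = growth of vehicle-treated control cultures of the same strain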; conditions: S. cerevisiae mlh1 strain growth inhibition, active compounds read high
In short: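 Measured: yeast growth. Reference: vehicle-treated controls. Organism: strain with a defined alteration affecting DNA damage repair or cell cycle control, treated with compound.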

[11] = NCI Yeast Anticancer Drug Screen. Data for the sgs1 strain (AID 173);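 note: 0% = growth of vehicle-only control cultures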; conditions: S. cerevisiae sgs1 mutant, active compounds read high
In short: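 Each compound was added to cultures of the altered yeast strain. Growth was recorded, and inhibition was derived by comparison with vehicle controls.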

[12] = NCI Yeast Anticancer Drug Screen. Data for the mlh1 rad18 strain (AID 175); conditions: S. cerevisiae mlh1 rad18 strain growth inhibition, active compounds read high
In short: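 Genetically defined yeast (DNA repair-deficient) exposed to compounds; growth inhibition determined relative to vehicle.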

[13] = NCI Yeast Anticancer Drug Screen. Data for the rad18 strain (AID 177); conditions: S. cerevisiae rad18 mutant growth inhibition, active compounds read high
In short: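 Vehicle-treated cultures served as the baseline for scoring compound-induced growth inhibition in DNA-repair-mutant yeast.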

[14] = NCI Yeast Anticancer Drug Screen. Data for the mgt1 strain (AID 153); conditions: S. cerevisiae mgt1 mutant growth inhibition, active compounds read high
In short: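 Vehicle-normalized growth inhibition is determined in mgt1 yeast, a strain selected for a defined alteration in DNA repair or cell cycle control.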

[15] = NCI Yeast Anticancer Drug Screen. Data for the sgs1 mgt1 strain (AID 161);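 note: 0% = growth of cultures given vehicle only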; conditions: S. cerevisiae sgs1 mgt1 strain, active compounds read high
In short: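 Percent growth inhibition was derived by comparing compound-exposed mutant yeast with vehicle-exposed cultures. The strain carries alterations in DNA damage repair.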

[16] = at 5.0 µM (retest, dose inferred, filed as 0.5)
[17] = at 50.0 µM (retest, dose inferred, filed as 5.0)

Measured: growth inhibition

CC(C)OC(=O)Nc1ccc2nc(-c3cscn3)[nH]c2c1
inactive: [1]; at 1.2 µM -3% | [1]; at 3.7 µM -5% | [1]; at 11.0 µM -3% | [1]; at 33.0 µM 1% | [2]; at 1.2 µM -1% | [2]; at 3.7 µM 3% | [2]; at 11.0 µM -1% | [2]; at 33.0 µM -2% | [2]; at 100.0 µM 50% | [3]; at 1.2 µM -1% | [3]; at 3.7 µM -1% | [3]; [16] -4% | [3]; at 11.0 µM -3% | [3]; at 33.0 µM 10% | [3]; [17] 51% | [3]; at 50.0 µM 17.8% | [4]; at 1.2 µM 2% | [4]; at 3.7 µM 5% | [4]; [16] -4% | [4]; at 11.0 µM 8% | [4]; at 33.0 µM 16% | [4]; [17] 23% | [4]; at 50.0 µM -3.75% | [5]; at 1.2 µM -4% | [5]; at 3.7 µM -6% | [5]; at 11.0 µM -4% | [5]; at 33.0 µM 16% | [6]; at 1.2 µM -8% | [6]; at 3.7 µM -20% | [6]; at 11.0 µM -18% | [6]; at 33.0 µM -13% | [6]; at 100.0 µM 56% | [7]; [16] 8% | [7]; [17] 19% | [7]; at 50.0 µM 12.8% | [8]; at 1.2 µM -3% | [8]; at 3.7 µM -2% | [8]; [16] -1% | [8]; at 11.0 µM 4% | [8]; at 33.0 µM 25% | [8]; at 50.0 µM 7.85% | [9]; at 1.2 µM -1% | [9]; at 3.7 µM -2% | [9]; at 11.0 µM -4% | [9]; at 33.0 µM 2% | [10]; at 1.2 µM 1% | [10]; at 3.7 µM 1% | [10]; at 11.0 µM 3% | [10]; at 33.0 µM 16% | [11]; at 1.2 µM 2% | [11]; at 3.7 µM 3% | [11]; at 11.0 µM 8% | [11]; at 33.0 µM 18% | [12]; [16] 11% | [13]; at 1.2 µM -2% | [13]; at 3.7 µM -4% | [13]; at 11.0 µM -3% | [13]; at 33.0 µM 4%
active: [1]; at 100.0 µM 87% | [3]; at 100.0 µM 90% | [4]; at 100.0 µM 81% | [5]; at 100.0 µM 99% | [8]; [17] 81% | [8]; at 100.0 µM 97% | [9]; at 100.0 µM 97% | [10]; at 100.0 µM 96% | [11]; at 100.0 µM 97% | [12]; [17] 87% | [12]; at 50.0 µM 93.1% | [13]; at 100.0 µM 97%

CC1(C)CC(=O)C(/C=N/c2nc(-c3ccccc3)cs2)=C(O)C1
inactive: [1]; at 1.2 µM 1% | [1]; at 3.7 µM 5% | [1]; at 11.0 µM 19% | [1]; at 33.0 µM 41% | [2]; at 1.2 µM 2% | [2]; at 3.7 µM 2% | [2]; at 11.0 µM 6% | [2]; at 33.0 µM 22% | [2]; at 100.0 µM 54% | [14]; at 1.2 µM -1% | [14]; at 3.7 µM -2% | [14]; at 11.0 µM 5% | [14]; at 33.0 µM 22% | [3]; at 1.2 µM -5% | [3]; at 3.7 µM -13% | [3]; [16] -3% | [3]; at 11.0 µM -4% | [3]; at 33.0 µM 40% | [3]; [17] 57% | [4]; at 1.2 µM 2% | [4]; at 3.7 µM 2% | [4]; [16] 0% | [4]; at 11.0 µM 8% | [4]; at 33.0 µM 35% | [4]; [17] 32% | [4]; at 50.0 µM 20.1% | [5]; at 1.2 µM 3% | [5]; at 3.7 µM 5% | [5]; at 11.0 µM 17% | [5]; at 33.0 µM 45% | [15]; [16] -5% | [15]; [17] 38% | [6]; at 1.2 µM -4% | [6]; at 3.7 µM -5% | [6]; at 11.0 µM 1% | [6]; at 33.0 µM 25% | [6]; at 100.0 µM 61% | [7]; [16] 35% | [7]; [17] 21% | [7]; at 50.0 µM 45.4% | [8]; at 1.2 µM -2% | [8]; at 3.7 µM -3% | [8]; [16] -19% | [8]; at 11.0 µM -1% | [8]; at 33.0 µM 23% | [8]; [17] 19% | [8]; at 100.0 µM 68% | [9]; at 1.2 µM -2% | [9]; at 3.7 µM 1% | [9]; at 11.0 µM 7% | [9]; at 33.0 µM 36% | [10]; at 1.2 µM 0% | [10]; at 3.7 µM 3% | [10]; at 11.0 µM 12% | [10]; at 33.0 µM 45% | [11]; at 1.2 µM 2% | [11]; at 3.7 µM 5% | [11]; at 11.0 µM 26% | [11]; at 33.0 µM 63% | [12]; [16] 10% | [13]; at 1.2 µM 6% | [13]; at 3.7 µM 22%
active: [1]; at 100.0 µM 84% | [14]; at 100.0 µM 77% | [3]; at 50.0 µM 89.9% | [3]; at 100.0 µM 84% | [4]; at 100.0 µM 76% | [5]; at 100.0 µM 83% | [15]; at 50.0 µM 94.2% | [8]; at 50.0 µM 75.1% | [9]; at 100.0 µM 82% | [10]; at 100.0 µM 81% | [11]; at 100.0 µM 83% | [12]; [17] 87% | [12]; at 50.0 µM 97% | [13]; at 11.0 µM 72% | [13]; at 33.0 µM 88% | [13]; at 100.0 µM 91%

From PubChem BioAssay (NCI)
